± gives the standard deviation of the averaged measurements.
Legend:
Details in all cases: concentration: 10 µM; 24 h
HCC1569 [1] = assay: cell number relative to DMSO (% of DMSO); higher = more cells (less growth inhibition / toxicity)
Summary of the method: (§1)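 For HCC1569 and TDF cells, compounds at 10 µM were applied for 24 h at 37 °C in triplicate in 384-well plates. Cells were fixed in 3.7% formaldehyde, stained for H1.0 and with DAPI, and imaged at ×10 over six fields per well. The endpoint, H1.0 nuclear intensity or cell number, is shown as percent of the plate control using the median of replicates. Positional effects were smoothed for HCC1569 only.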

TDF [2] = assay: as above
Summary of the method: as §1

TDF [3] = assay: H1.0 immunofluorescence intensity relative to DMSO (% of DMSO); higher = stronger H1.0 induction, active = 120 or more
Summary of the method: as §1

HCC1569 [4] = assay: H1.0 immunofluorescence intensity relative to DMSO (% of DMSO); higher = stronger H1.0 induction, active = 140 or more
Summary of the method: as §1
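Throughout, for H1.0 immunofluorescence intensity relative to DMSO: TDF is a line of transformed human dermal fibroblasts of mesenchymal origin.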
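Throughout, for cell number relative to DMSO: TDF denotes transformed human dermal fibroblasts of mesenchymal origin.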

Compound	cell number (HCC1569 [1])	cell number (TDF [2])	H1.0 immunofluorescence intensity (TDF [3])	H1.0 immunofluorescence intensity (HCC1569 [4])
CS(=O)(=O)O.Cc1c(O)cccc1C(=O)NC(CSc1ccccc1)C(O)CN1CC2CCCCC2CC1C(=O)NC(C)(C)C (stereo not drawn) [Nelfinavir mesylate]	102	112	90.6 (inactive)	116 (inactive)
CSc1cccc(Nc2ncc3cc(-c4c(Cl)cccc4Cl)c(=O)n(C)c3n2)c1	37.3	6.26	145 (active)	150 (active)
Cc1cccc2c3c(ccc12)C1=C(C(=O)C3=O)C(C)CO1 (stereo not drawn) [Dihydrotanshinone]	53.6	33.6	111 (inactive)	106 (inactive)
NC(=O)c1cc[n+](CC2=C(C(=O)[O-])N3C(=O)C(NC(=O)C(c4ccccc4)S(=O)(=O)[O-])C3SC2)cc1.[Na+] (stereo not drawn) [Cefsulodin sodium salt hydrate]	99.1	104	94.6 (inactive)	94.3 (inactive)
Cn1cc(-c2ccc3nnc(C(F)(F)c4ccc5ncccc5c4)n3n2)cn1	102	96	96.1 (inactive)	101 (inactive)
N=C(N)c1ccc(OCCCCCOc2ccc(C(=N)N)cc2)cc1 [Pentamidine]	101	104	92.3 (inactive)	113 (inactive)
C=CCc1ccc(O)c(OC)c1 [Eugenol]	103	114	89.5 (inactive)	95.1 (inactive)
Cc1ccccc1C(=O)c1ccc(Nc2ccc(Br)cc2N)cc1Cl	97.3	107	93 (inactive)	117 (inactive)
O=C(O)c1ccc(O)c(O)c1 [Protocatechuic acid]	100	106	91.4 (inactive)	91.3 (inactive)
NC(N)=NN=Cc1c(Cl)cccc1Cl [Guanabenz]	98.5	91.9	98.2 (inactive)	118 (inactive)
CC1CN(c2c(F)c(N)c3c(=O)c(C(=O)O)cn(C4CC4)c3c2F)CC(C)N1 (stereo not drawn) [Sparfloxacin]	104	103	95.6 (inactive)	106 (inactive)
Br.CN1C2CCC1CC(OC(=O)C(O)c1ccccc1)C2 (stereo not drawn)	102	97.5	97.2 (inactive)	94.6 (inactive)
CN1C(C)(C)CCCC1(C)C.O=C(O)C(O)C(O)C(=O)O [Pempidine tartrate]	105	94.9	99.5 (inactive)	99.4 (inactive)
CCCCCC=CCC=CCCCCCCCC(=O)O [9(E),12(E)-Octadecadienoic acid]	96.5	107	100 (inactive)	108 (inactive)
CC(N)(Cc1ccc(O)c(O)c1)C(=O)O (racemic)	101	101	90.9 (inactive)	98.2 (inactive)
Cl.OC(CN1CCN(c2cccc(Cl)c2)CC1)C(c1ccccc1)c1ccccc1 (stereo not drawn)	102	111	94.8 (inactive)	88.3 (inactive)
O=c1[nH]c2ccccc2c2ccccc12 [6(5H)-Phenanthridinone]	100	109	93.8 (inactive)	104 (inactive)
COc1ccc2c(OC)c3ccoc3nc2c1OC [Skimmianine]	100	98.2	99.1 (inactive)	96.2 (inactive)
CNc1ncnc2c1ncn2C1OC(CO)C(O)C1O (stereo not drawn) [N6-Methyladenosine]	95.6	106	93.9 (inactive)	110 (inactive)
Cc1cnc(NC(=O)C2=C([O-])c3ccccc3S(=O)(=O)N2C)s1.[Na+] [Meloxicam sodium]	102	115	91.1 (inactive)	97.1 (inactive)
CCCCS(=N)(=O)CCC(N)C(=O)O (stereo not drawn) [Buthionine sulfoximine]	95.9	116	89.1 (inactive)	92.6 (inactive)
NC(=O)c1ccc(-c2nc(-c3ccc4c(c3)OCCO4)c(-c3ccccn3)[nH]2)cc1 [Casein Kinase I Inhibitor, D4476]	92.2	97	95.4 (inactive)	127 (inactive)
CCC=CCC=CCC=CCC=CCC=CCCCC(=O)O [Eicosapentaenoic acid]	106 ± 9.9	103.8 ± 0.71	103 (inactive)	99.1 (inactive)
CCCCCCC=CC=CCCCCCCCC(=O)O [(9Z,11E)-Octadecadienoic acid]	97.6	106	99.8 (inactive)	100 (inactive)
CC(=O)OC1(C(C)=O)CCC2C3C=C(Cl)C4=CC(=O)C5CC5C4(C)C3CCC21C (stereo not drawn) [Cyproterone Acetate]	107	93.8	103 (inactive)	99.8 (inactive)
O=C1N=c2ccccc2=C1c1[nH]c2ccccc2c1NOCCC(O)CO (stereo not drawn) [Indirubin Derivative E804]	60.8	62.7	102 (inactive)	167 (active)

Compound	cell number (HCC1569 [1])	cell number (TDF [2])	H1.0 immunofluorescence intensity (TDF [3])	H1.0 immunofluorescence intensity (HCC1569 [4])
CN(C)CCOc1ccc(-c2nc(=c3ccc4c(c3)CCC=4N=O)c(=C3C=CNC=C3)[nH]2)cc1	88.6	49	117 (inactive)	132 (inactive)
CCN(CC)CCOC(=O)C1(C2CCCCC2)CCCCC1.Cl [Dicyclomine hydrochloride]	100	96.7	99.8 (inactive)	93.1 (inactive)
CC(C)(CN1C(=O)C(Cl)=C(Cl)C1=O)CN1C(=O)C(Cl)=C(Cl)C1=O	86.4	101	89.8 (inactive)	124 (inactive)
CC(=O)OCC1=C(C(=O)[O-])N2C(=O)C(NC(=O)CSc3ccncc3)C2SC1.[Na+] (stereo not drawn) [Cephapirin sodium]	101	103	93.8 (inactive)	84.4 (inactive)
O=C1NC(=O)c2cc(Nc3ccc(F)cc3)c(Nc3ccc(F)cc3)cc21 [PKCbII/EGFR Inhibitor]	95.1	111	89.7 (inactive)	121 (inactive)
CN1CCC(=C2c3ccccc3CC(=O)c3sccc32)CC1.O=C(O)C=CC(=O)O [Ketotifen fumarate]	101	99.6	91.6 (inactive)	98.7 (inactive)
Brc1c(NC2=NCCN2)ccc2nccnc12	103	102	90.2 (inactive)	96.8 (inactive)
CCC1(O)CC(OC2CC(N(C)C)C(OC3CC(O)C(OC4CCC(=O)C(C)O4)C(C)O3)C(C)O2)c2c(cc3c(c2O)C(=O)c2c(O)cccc2C3=O)C1C(=O)OC (stereo not drawn) [Aclarubicin]	83.2	55.5	129 (active)	210 (active)
CC1c2cccc(O)c2C(O)=C2C(=O)C3(O)C(O)=C(C(N)=O)C(=O)C(N(C)C)C3C(O)C21.Cl (stereo not drawn) [Doxycycline hydrochloride]	96.5	107	96.9 (inactive)	105 (inactive)
CC1=CCCC(C)(O)C=CC(C(C)C)C(OC(=O)c2ccc(O)cc2)C1 (stereo not drawn) [Feroline]	102	96	102 (inactive)	93.3 (inactive)
CCOC(=O)CN1C(=O)c2ccc3c4c(ccc(c24)C1=O)C(=O)N(CC(=O)OCC)C3=O	104	105	89.7 (inactive)	100 (inactive)
CC(C)N(CCC(=O)c1ccc2ccccc2c1)Cc1ccccc1.Cl	96.2	92.5	102 (inactive)	119 (inactive)
NNCCc1ccccc1.O=S(=O)(O)O [Phenelzine sulfate]	103	102	95.3 (inactive)	74.3 (inactive)
CC1=CC(=O)c2ccccc2C1=O [Menadione]	99.9	82.8	106 (inactive)	91.9 (inactive)
Cl.Cl.c1ccc2c3c([nH]c2c1)C1C2CCC(C4CCCNC42)N1CC3 (stereo not drawn)	99.8	100	97.2 (inactive)	101 (inactive)
CC1CCc2c(N3CCC(O)CC3)c(F)cc3c(=O)c(C(=O)O)cn1c23 (stereo not drawn) [Nadifloxacin]	107	89.2	98.7 (inactive)	101 (inactive)
NC(N)=NCc1cccc(I)c1 [N-(3-iodobenzyl)guanidine]	108	97.3	104 (inactive)	105 (inactive)
O=C(O)CCCC=CCC=CC=CC(O)CC=CCCCCCO (stereo not drawn)	101	92.6	98.3 (inactive)	101 (inactive)
CCC=CCC=CCC=CCCCCCCCCCCCC(=O)O [Docosatrienoic acid]	101 ± 2.4	97.7 ± 10	100 (inactive)	102 (inactive)
CCCCCC(O)C=CC1C=CC(=O)C1CCCCCCC(=O)O (stereo not drawn) [Prostaglandin A1]	97 ± 5.2	98 ± 2.2	93.3 (inactive)	93.8 (inactive)
CN1CCN(C2=c3ccccc3=Nc3ccc(Cl)cc3N2)CC1 [Clozapine]	99.6 ± 4.2	105 ± 0.29	95.4 (inactive)	106 (inactive)
CC(=O)Nc1nc(C)c(S(=O)(=O)Nc2ccc(C(O)(C(F)(F)F)C(F)(F)F)cc2)s1	97.5	109	85.1 (inactive)	111 (inactive)
Cn1cnc2c(NC3CCCC3)ncnc21 [N6-Cyclopentyl-9-methyladenine]	76.8	98.1	97.3 (inactive)	159 (active)
CC=C(C)C(=O)OC1CC(C)=CC(=O)C2(C)CCC(O)(C(C)C)C12 (stereo not drawn) [Lapidin]	104	102	95.4 (inactive)	93.9 (inactive)
Br.CN1CCc2cc(O)c(O)cc2C1Cc1ccc(O)c(O)c1.O.O.O (stereo not drawn)	105	108	93.9 (inactive)	89.2 (inactive)
O=C(O)c1cc2cc(F)ccc2[nH]1 [5-Fluoroindole-2-carboxylic acid]	99.3	89	102 (inactive)	98.6 (inactive)

From the supplement of paper PMC7156485
